The text below walks through data of PubChem BioAssay (NCI).

About 79,000 compounds went through this panel and 15% of them were active in at least one assay; those are over-represented in the sample as a whole. A number with no mark means an inactive call. Calls of active or inactive are those of the source. Cut-off read from the data, not from the text of the source: active = growth inhibition above about 70%; inactive = the rest.

Assay [1] can be described thus: NCI Yeast Anticancer Drug Screen. Data for the rad50 strain (AID 155).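 Note: 0% = growth of vehicle-only cultures of the same strain.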 Conditions: S. cerevisiae rad50 strain growth inhibition, hits give high values. In short, it runs like this: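 Vehicle-treated cultures provide the reference for the growth inhibition reported for compound-exposed, repair-deficient yeast.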
Assay [2] in a line: NCI Yeast Anticancer Drug Screen. Data for the mec2-1 strain (AID 157). The settings on record: S. cerevisiae mec2-1 strain, hits give high values. In short, it runs like this: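 Cells of the genetically defined mec2-1 yeast strain are incubated with test compound. Inhibition of growth is calculated against vehicle-treated controls.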
Assay [3] can be described thus: NCI Yeast Anticancer Drug Screen. Data for the sgs1 mgt1 strain (AID 161).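 Note: 0% = growth of cultures given vehicle only.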 The settings on record: S. cerevisiae sgs1 mgt1 strain, hits give high values. In short, it runs like this: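 Read-out: growth inhibition vs vehicle controls. Cells: mutant yeast strain deficient in DNA damage repair.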
Assay [4] in a line: NCI Yeast Anticancer Drug Screen. Data for the cln2 rad14 strain (AID 165).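 Note: 0% = growth equal to vehicle treated cultures.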 Conditions: S. cerevisiae cln2 rad14 strain, hits give high values. In short, it runs like this: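 The screen exposed genetically defined yeast (cln2 rad14) to test compounds and scored growth inhibition relative to vehicle-treated controls.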
Assay [5] is described as follows: NCI Yeast Anticancer Drug Screen. Data for the bub3 strain (AID 167). Conditions: S. cerevisiae bub3 mutant strain, hits give high values. In short, it runs like this: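 Mutant yeast screening strain plus compound; vehicle-treated cultures serve as the 0% inhibition reference.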
Assay [6] can be described thus: NCI Yeast Anticancer Drug Screen. Data for the mlh1 rad18 strain (AID 175). The settings on record: S. cerevisiae mlh1 rad18 strain growth inhibition, hits give high values. The method, boiled down:
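Compound-treated yeast growth, normalised to vehicle controls. Strain bears defined DNA repair mutations.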

Where [7] appears, read: at 5.0 µM (retest, dose inferred, filed as 0.5).
The mark [8] stands for this setting: at 50.0 µM (retest, dose inferred, filed as 5.0).

`O=C(CSc1nnc(-c2ccc(N=Cc3ccc(Cl)cc3)cc2)o1)Nc1ccc(Cl)cc1Cl`: the growth inhibition in assay [1] (setting [7]) was 14%; in assay [1] (setting [8]), 99% (active); in assay [1] (at 50.0 µM) it was 95.8% (active); in assay [2] (setting [7]), -1%; in assay [2] (setting [8]), 99% (active); in assay [2] (at 50.0 µM), 99.2% (active). Besides, the growth inhibition was 17% in assay [3] (setting [7]); 100% (active) in assay [3] (setting [8]); 95.9% (active) in assay [3] (at 50.0 µM); 27% in assay [4] (setting [7]); 99% (active) in assay [4] (setting [8]); 91.2% (active) in assay [4] (at 50.0 µM). Moreover, the growth inhibition was 12% in assay [5] (setting [7]); 100% (active) in assay [5] (setting [8]); 98.5% (active) in assay [5] (at 50.0 µM); 30% in assay [6] (setting [7]); 99% (active) in assay [6] (setting [8]); 97.9% (active) in assay [6] (at 50.0 µM).
For the molecule `COc1cccc(/C=C/C(C)=O)c1OC`, the growth inhibition in assay [1] (setting [7]) is 2%; in assay [1] (setting [8]), 35%; in assay [1] (at 50.0 µM) it was 76% (active); in assay [2] (setting [7]), 4%; in assay [2] (setting [8]), 8%; in assay [2] (at 50.0 µM), 13.9%. In addition, the growth inhibition in assay [3] (setting [7]) is -1%; in assay [3] (setting [8]), 3%; in assay [3] (at 50.0 µM), 24.5%; in assay [4] (setting [7]), -4%; in assay [4] (setting [8]), 4%; in assay [4] (at 50.0 µM), 21.9%. The growth inhibition in assay [5] (setting [7]) was -2%; in assay [5] (setting [8]) it was -1%; in assay [5] (at 50.0 µM), 5.2%; in assay [6] (setting [7]), -4%; in assay [6] (setting [8]), 7%; in assay [6] (at 50.0 µM) it was 37.5%.
`O=c1oc2c3ccc4ccccc4c3n(CCCN3CCCCC3)c2c2ccccc12`: the growth inhibition in assay [1] (setting [7]) was 81% (active); in assay [1] (setting [8]), 81% (active); in assay [1] (at 50.0 µM), 54.4%; in assay [2] (setting [7]), 17%; in assay [2] (setting [8]), 17%; in assay [2] (at 50.0 µM), 82.8% (active). Further, the growth inhibition in assay [3] (setting [7]) is 35%; in assay [3] (setting [8]) it was 35%; in assay [3] (at 50.0 µM) it was 87.4% (active); in assay [4] (setting [7]), 27%; in assay [4] (setting [8]) it was 27%; in assay [4] (at 50.0 µM) it was 76% (active). The growth inhibition was -4% in assay [5] (setting [7]); -4% in assay [5] (setting [8]); 84.8% (active) in assay [5] (at 50.0 µM); -13% in assay [6] (setting [7]); -13% in assay [6] (setting [8]); 87.3% (active) in assay [6] (at 50.0 µM).
`O=[N+]([O-])c1cccc(F)c1O`: the growth inhibition was 5% in assay [1] (setting [7]); 87% (active) in assay [1] (setting [8]); 52.5% in assay [1] (at 50.0 µM); 6% in assay [2] (setting [7]); 79% (active) in assay [2] (setting [8]); 33.1% in assay [2] (at 50.0 µM). The growth inhibition was 6% in assay [3] (setting [7]); 78% (active) in assay [3] (setting [8]); 42.5% in assay [3] (at 50.0 µM); 6% in assay [4] (setting [7]); 65% in assay [4] (setting [8]); 0.25% in assay [4] (at 50.0 µM). Besides, the growth inhibition is 0% in assay [5] (setting [7]); 73% (active) in assay [5] (setting [8]); 11.3% in assay [5] (at 50.0 µM); 0% in assay [6] (setting [7]); 89% (active) in assay [6] (setting [8]); 78.3% (active) in assay [6] (at 50.0 µM).
Regarding `CCCCCCCCCCCC(O)CN1CCOCC1` (stereo not given), the growth inhibition in assay [1] (setting [7]) was 49%; in assay [1] (setting [8]) it was 1%; in assay [1] (at 50.0 µM) it was 98.4% (active); in assay [2] (setting [7]), 46%; in assay [2] (setting [8]), 9%; in assay [2] (at 50.0 µM) it was 97.5% (active). The growth inhibition is 49% in assay [3] (setting [7]); -2% in assay [3] (setting [8]); 43.8% in assay [3] (at 50.0 µM); 46% in assay [4] (setting [7]); 8% in assay [4] (setting [8]); 91.5% (active) in assay [4] (at 50.0 µM). The growth inhibition in assay [5] (setting [7]) was 57%; in assay [5] (setting [8]), 31%; in assay [5] (at 50.0 µM), 98.8% (active); in assay [6] (setting [7]), 43%; in assay [6] (setting [8]), 4%; in assay [6] (at 50.0 µM), 94% (active).
Regarding `Cc1cccnc1NC(=S)Nc1ccccc1Cl`, the growth inhibition in assay [1] (setting [7]) is 2%; in assay [1] (setting [8]) it was 99% (active); in assay [1] (at 50.0 µM), 89.5% (active); in assay [2] (setting [7]) it was 12%; in assay [2] (setting [8]) it was 99% (active); in assay [2] (at 50.0 µM), 91.3% (active). The growth inhibition was 28% in assay [3] (setting [7]); 99% (active) in assay [3] (setting [8]); 93.2% (active) in assay [3] (at 50.0 µM); -12% in assay [4] (setting [7]); 99% (active) in assay [4] (setting [8]); 85.8% (active) in assay [4] (at 50.0 µM). Moreover, the growth inhibition in assay [5] (setting [7]) was 18%; in assay [5] (setting [8]), 95% (active); in assay [5] (at 50.0 µM), 91.8% (active); in assay [6] (setting [7]), 28%; in assay [6] (setting [8]) it was 99% (active); in assay [6] (at 50.0 µM), 89.5% (active).
`COc1ccccc1Nc1nc(SC)ncc1SC`: the growth inhibition is -4% in assay [1] (setting [7]); 91% (active) in assay [1] (setting [8]); 95.1% (active) in assay [1] (at 50.0 µM); -12% in assay [2] (setting [7]); 75% (active) in assay [2] (setting [8]); 96.4% (active) in assay [2] (at 50.0 µM). Besides, the growth inhibition in assay [3] (setting [7]) was -5%; in assay [3] (setting [8]), 69%; in assay [3] (at 50.0 µM), 94% (active); in assay [4] (setting [7]) it was -8%; in assay [4] (setting [8]) it was 30%; in assay [4] (at 50.0 µM) it was 41.9%. In addition, the growth inhibition in assay [5] (setting [7]) was 1%; in assay [5] (setting [8]) it was 93% (active); in assay [5] (at 50.0 µM) it was 98% (active); in assay [6] (setting [7]) it was -6%; in assay [6] (setting [8]), 82% (active); in assay [6] (at 50.0 µM), 92.2% (active).
With `CN1c2ccccc2S(=O)(=O)n2c(CCc3ccccc3)nnc21`, the growth inhibition was 1% in assay [1] (setting [7]); 10% in assay [1] (setting [8]); 14.3% in assay [1] (at 50.0 µM); 5% in assay [2] (setting [7]); 13% in assay [2] (setting [8]); -3% in assay [2] (at 50.0 µM). Further, the growth inhibition was 10% in assay [3] (setting [7]); 10% in assay [3] (setting [8]); -6.9% in assay [3] (at 50.0 µM); 17% in assay [4] (setting [7]); 14% in assay [4] (setting [8]); 9.85% in assay [4] (at 50.0 µM). Besides, the growth inhibition was 9% in assay [5] (setting [7]); 15% in assay [5] (setting [8]); -10.7% in assay [5] (at 50.0 µM); 10% in assay [6] (setting [7]); 17% in assay [6] (setting [8]); 32.5% in assay [6] (at 50.0 µM).
Consider `Cc1c(C2Cc3ccccc3N2C(=O)/C=C\C(=O)O)c2ccccc2n1C` (stereo not given), for which the growth inhibition in assay [1] (setting [7]) is 33%; in assay [1] (setting [8]), 32%; in assay [1] (at 50.0 µM), 74.8% (active); in assay [2] (setting [7]), 25%; in assay [2] (setting [8]) it was 35%; in assay [2] (at 50.0 µM), 33.4%. The growth inhibition is 39% in assay [3] (setting [7]); 34% in assay [3] (setting [8]); 40.4% in assay [3] (at 50.0 µM); 31% in assay [4] (setting [7]); 35% in assay [4] (setting [8]); 53.5% in assay [4] (at 50.0 µM). Also, the growth inhibition in assay [5] (setting [7]) was 38%; in assay [5] (setting [8]) it was 38%; in assay [5] (at 50.0 µM) it was 32.6%; in assay [6] (setting [7]), 42%; in assay [6] (setting [8]), 35%; in assay [6] (at 50.0 µM), 22.4%.
For `Clc1ccc(CN2CCN(Cc3ccc(Cl)cc3)C2c2ccc(Cl)cc2)cc1`, the growth inhibition in assay [1] (setting [7]) was 17%; in assay [1] (setting [8]) it was 66%; in assay [1] (at 50.0 µM), 21.9%; in assay [2] (setting [7]), 4%; in assay [2] (setting [8]), 58%; in assay [2] (at 50.0 µM) it was 34.5%. Further, the growth inhibition in assay [3] (setting [7]) is 40%; in assay [3] (setting [8]), 92% (active); in assay [3] (at 50.0 µM), 53.5%; in assay [4] (setting [7]), 26%; in assay [4] (setting [8]), 55%; in assay [4] (at 50.0 µM), 69.4%. In addition, the growth inhibition in assay [5] (setting [7]) is 33%; in assay [5] (setting [8]), 83% (active); in assay [5] (at 50.0 µM), 28.1%; in assay [6] (setting [7]) it was 28%; in assay [6] (setting [8]), 77% (active); in assay [6] (at 50.0 µM) it was 27.2%.
